# Assay outcomes: PubChem, National Center for Advancing Translational Sciences (NCATS)
# Rows were chosen to be rich in hits. Some 1.1% of all compounds tested hit in one or more screens of this group.
# HTT cytoprotect – protects HTT-Q103 PC12 cells, measured by ATP; Potency, µM (highest dose often 56.4 µM), for the others: cytoprotection (ATP increase), usual class: activators; PC12 HTT-Q103 induced, cytoprotection, ATP luminescence, 40 h; 0.14% of 230,000 active; further: potency means the concentration at half of the fitted maximal effect; % of control where 0% means no effect; nearly all actives have a fitted effect of over 45% in size
#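 Rat PC12, Q103 Htt exon1-GFP fusion, ecdysone promoter; tebufenozide inducer 100 nM final; compound titration; qHTS, 1500 cells/well; ATPlite luminescent read.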
# HTT aggregate – reduces HttQ103-GFP aggregates in PC12 cells | PC12 HttQ103-GFP aggregates, Acumen cytometry, 40 h | Potency, µM (top dose mostly 46.1 µM), inactives show at the highest dose activity change, negative = inhibition, actives largely listed as inhibitors | 1.1% of 220,000 active; further: potency means the concentration at half of the fitted maximal effect; on the % scale 0 is the no-effect control and ±100 the full control effect; nearly all actives have a fitted effect of over 60% in size
#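 Ecdysone-promoter PC12 model expressing HTT exon 1 Q103 fused to GFP, induced by tebufenozide at 100 nM final. Compounds titrated; aggregates sized 1–25 µm scored on a 488 nm laser cytometer.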
# MBNL1 CUG block – MBNL1-poly(CUG) RNA binding inhibition; TR-FRET MBNL1-His/biotin-(CUG)12 binding, 665/545 ratio; Potency, µM (top dose mostly 57.5 µM), for the others: at the top dose activity change, negative = inhibition, actives largely listed as inhibitors; 0.036% of 280,000 active; AID 2675; active means well fitted inhibition curve with a large enough effect in the signal ratio, with a control signal flat, not every such curve was filed as active; inconclusive means small, poorly fitted or top-dose-only effect, or effect the other way, or a change in a side signal; inactive means no such curve, though single readings can be large or run the other way; the % refers to the signal ratio; further: potency means the concentration at half of the fitted maximal effect; on the % scale 0 is the no-effect control and ±100 the full control effect
# Target sequence (Q9NR56 whole entry, looked up): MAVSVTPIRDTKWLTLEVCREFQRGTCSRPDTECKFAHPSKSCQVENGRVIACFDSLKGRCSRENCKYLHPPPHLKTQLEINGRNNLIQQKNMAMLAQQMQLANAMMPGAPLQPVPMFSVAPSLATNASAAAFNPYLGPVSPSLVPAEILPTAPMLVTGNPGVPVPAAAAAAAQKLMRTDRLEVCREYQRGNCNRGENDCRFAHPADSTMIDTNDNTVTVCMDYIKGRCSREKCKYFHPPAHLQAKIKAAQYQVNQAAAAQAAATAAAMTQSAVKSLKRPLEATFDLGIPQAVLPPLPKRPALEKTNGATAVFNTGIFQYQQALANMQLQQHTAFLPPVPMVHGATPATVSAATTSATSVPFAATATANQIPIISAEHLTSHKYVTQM
#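 Ratiometric TR-FRET (665 over 545 nm, excitation 340 nm) tracks disruption of MBNL1-His/biotin-(CUG)12 complex after 60 min at room temperature, with compounds at 92 nM to 58 uM final.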
# NPSR antagonist – blocks cAMP signaling of the human neuropeptide S receptor | Q6W5P4 | CHO-NPSR cells, cAMP TR-FRET, antagonist mode | Potency, µM (highest dose often 38.3 µM), for the others: top-dose activity change, negative = inhibition, most hits filed as inhibitors | 1% of 220,000 active; further: potency means the concentration at half of the fitted maximal effect; on the % scale 0 is the no-effect control and ±100 the full control effect; nearly all actives have a fitted effect of over 50% in size
# Target sequence (Q6W5P4 whole entry, looked up): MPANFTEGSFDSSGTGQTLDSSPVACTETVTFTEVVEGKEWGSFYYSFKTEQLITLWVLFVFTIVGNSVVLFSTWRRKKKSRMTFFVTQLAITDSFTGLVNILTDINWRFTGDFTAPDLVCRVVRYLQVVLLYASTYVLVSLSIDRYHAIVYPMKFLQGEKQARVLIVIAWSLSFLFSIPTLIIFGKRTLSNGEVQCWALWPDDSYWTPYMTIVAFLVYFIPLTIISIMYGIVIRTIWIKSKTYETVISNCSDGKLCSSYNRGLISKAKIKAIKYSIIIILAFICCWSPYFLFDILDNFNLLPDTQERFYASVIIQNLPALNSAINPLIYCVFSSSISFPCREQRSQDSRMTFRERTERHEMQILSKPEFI
# Lamin A splicing – LMNA splicing modulation; HeLa LMNA splicing GFP/RFP minigene ratio, 48 h; Potency, µM (top dose mostly 46.1 µM), for inactives: at the highest dose ratio change, negative = inhibition, usual class: inhibitors; 0.01% of 200,000 active; AID 1487; active means well fitted inhibition curve with a large enough effect in the signal ratio, with a control signal flat, not every such curve was filed as active; inconclusive means small, poorly fitted or top-dose-only effect, or effect the other way, or a change in a side signal; the % refers to the signal ratio; further: potency means the concentration at half of the fitted maximal effect; on the % scale 0 is the no-effect control and ±100 the full control effect
#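 S3 HeLa stable clones carrying a lamin A-EGFP splicing minigene plus DsRed2 were seeded at 600 cells/well in Opti-MEM with 2% FBS, pin-dosed and incubated 48 h at 37°C. Acumen cytometry (488 nm) gave the GFP/RFP total-intensity ratio.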
# CBFb-RUNX1 inh – blocks binding between human CBF-beta and RUNX1. Q01196+Q13951. AlphaScreen CBFb-His/RUNX1-biotin binding, biochemical. Potency, µM (titrated, usually from 59.8 µM), for the others: at the top dose activity, negative = inhibition, most hits filed as inhibitors. 230,000 tested, under 10 active. AID 1477; further: % of control where 0% means no effect
#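 Compounds were screened at multiple concentrations against a preformed CBF-beta(His)/RUNX1(biotin) complex (30 nM of each) for 15 min at room temperature, followed by 90 min with nickel and streptavidin beads and AlphaScreen reading.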
# * marks the source's active call; other numbers are inactive results; ? = inconclusive; · = no result shown; [ ] = another dose, or the depositor's remark. Unless noted, the call rests on the fitted dose curve; in most records, active means well fitted curve in the direction sought with a large enough effect; inconclusive means small, poorly fitted or top-dose-only effect, or another doubt; inactive means no such curve, though single readings can be large; an effect the other way counts as inactive or inconclusive.
SMILES,HTT cytoprotect,HTT aggregate,MBNL1 CUG block,NPSR antagonist,Lamin A splicing,CBFb-RUNX1 inh
CCC(=O)N(C1=C(NC(C)C)C(=O)c2ccccc2C1=O)C(C)C,-4.3%[10 µM],-3.3%[9.22 µM],?,-20.2%,·,9.3%
CCCCN1C(=O)/C(=C/C=C2\N(C)c3ccccc3C2(C)C)SC1=S,-34.0%,12.6µM*,1.6%,-9.0%[46.1 µM],3.8%,-11.3%
S=C1NNC2(NN1)C1CC3CC(C1)CC2C3,0.7%[10 µM],17.8%,-0.9%,5.0%[46.1 µM],-2.2%,-2.1%
CCOC(=O)COc1ccccc1/C=C\[N+](=O)[O-],-32.0%[10 µM],-11.4%,-10.2%,7.94µM*,?,3.5%
COc1cccc([C@@H]2Oc3ccc(OC)cc3C(=O)[C@H]2OC(=O)NCCc2ccc(OC)c(OC)c2)c1,-40.0%,·,·,·,·,?
O=c1c2cc(Cl)ccc2nc(-c2ccc([N+](=O)[O-])cc2)n1O,-71.1%,10µM*,·,-9.9%,·,22.2%
CN(C)S(=O)(=O)c1ccc(C(=O)Nc2nnc(-c3cccs3)o2)cc1,28.1%[10 µM],?,-0.4%,-20.9%,?,-12.3%
Cc1cn(S(=O)(=O)c2ccc(Br)c3ccccc23)cn1,14.9%[10 µM],-31.6%,?,1µM*,-4.8%,0.5%
CC(c1ccon1)N(C)Cc1cn(C)nc1-c1ccc2c(c1)OCCO2 (configuration not stated),12.4%[10 µM],-17.3%[9.22 µM],-4.1%,-3.3%,·,12.6%
CNCCCCCCCCSc1nc(C(C)C)ccc1C(=O)c1cccs1,-65.2%,·,·,·,·,-0.8%[21.7 µM]
OCCCn1c(-c2ccccc2)nc(=S)c2c1CCCC2,2.82µM*,·,2.2%,?,10.8%,12.1%
COc1ccc(-c2cc(-n3c(C(F)(F)F)nc4ccccc43)n(CCC#N)n2)cc1,-15.7%,2.82µM*,-0.5%,-26.8%[46.1 µM],?,-2.3%
CCOc1cc(/C=C2/C(=N)N3OC(C)=CC3=NC2=O)ccc1OCCOc1ccccc1,-27.4%,1.8%,-0.5%,10µM*,?,1.3%
Cc1ccccc1C(=O)N1CCN(c2ccc(NC(=O)c3ccco3)cc2Cl)CC1,-25.0%[10 µM],12.6µM*,-0.7%,-20.3%[46.1 µM],?,3.1%
O=C(Cc1ccccc1)Nc1scc(-c2ccccc2)c1C(=O)N1CCOCC1,13.0%,15.2%,-0.2%,-23.7%[46.1 µM],-3.6%,0.5%
Cc1ccc2nc(C(F)(F)F)c(C#N)c(N)c2c1,25.8%,?,3.6%,5.7%[46.1 µM],?,6.9%
Cc1ccccc1N=Nc1ccc(O)c2ncccc12,-49.6%[10 µM],2.51µM*,6.1%,-6.1%,?,-6.3%
O=S(=O)(c1ccc(Cl)cc1)N1CCN(Cc2ccc(O)c3ncccc23)CC1,·,5.01µM*,1.2%,-1.5%,·,4.2%
CC(C)n1c(NCc2ccccc2O)nc2ccccc21,·,·,-0.2%,·,·,·
CC(C)(C)c1ccc(C(O)CCCN2CCC(C(O)(c3ccccc3)c3ccccc3)CC2)cc1 (configuration not stated),-99.2%,22.4µM*,11.9%,?,?,15.2%
O=[N+]([O-])c1ccc(O)c2cccnc12,-3.4%,8.8%,?,-15.5%,?,-12.3%
COC(=O)c1ccc(C(=O)OC)c(NC(=O)CN2CCCCC2)c1,·,10.7%,-3.7%,2.7%,·,18.8%
COc1cc([C@H]2c3cc4c(cc3[C@@H](O[C@H]3O[C@H]5CO[C@@H](C)O[C@H]5[C@@H](O)[C@@H]3O)[C@@H]3COC(=O)[C@H]23)OCO4)cc(OC)c1O,-124.4%[17.1 µM],-7.7%,·,·,?,22.8%[21.7 µM]
Cc1cc(C(=O)CSc2nnnn2-c2ccccc2)c(C)n1-c1ccc2c(c1)OCO2,·,1.2%,-8.5%,-20.3%,?,-12.5%
O=C(Nc1nnc(-c2ccncc2)o1)c1ccc(Br)s1,-110.3%,11.2µM*,81.1%,-17.2%,·,-10.4%
SMILES,HTT cytoprotect,HTT aggregate,MBNL1 CUG block,NPSR antagonist,Lamin A splicing,CBFb-RUNX1 inh
Cc1ccc(N=N/C(=C\O)C(=O)c2ccc(Cl)cc2)cc1,-16.0%[10 µM],?,-0.8%,7.94µM*,?,?
CCN(CC)S(=O)(=O)c1ccc(Oc2ccccc2OC)cc1,16.8%[10 µM],-10.4%[9.22 µM],3.1%,18.2%,·,14.2%
N#CC(C#N)=C1C=CC=CN1/C(=C\c1ccccc1)C(=O)c1cccs1,-14.2%[10 µM],17.8%,?,?,?,2.4%
CN1CCN(C(c2ccc(Cl)cc2)c2cc(Cl)c3cccnc3c2O)CC1 (configuration not stated),·,·,6.3%,·,·,·
CCN(CC)C1=CC2=CC(=C(C#N)C#N)CCC2CC1 (configuration not stated),-22.8%[10 µM],0.1µM*,?,-23.3%,?,7.5%
CCN(CC)c1ccc2cc(C(N)=O)c(=O)oc2c1,-1.9%[10 µM],24.8%,?,-14.8%[46.1 µM],1.7%,-3.2%
COc1ccc(NS(=O)(=O)c2cc3[nH]c(=O)c(=O)[nH]c3cc2C)cc1Cl,·,·,·,·,-3.8%[46 µM],·
C[C@@H](C(=O)Nc1nc(-c2ccccn2)cs1)N1C(=O)C2CCCCC2C1=O (some centres not stated),2.6%,?,6.9%,-6.4%[46.1 µM],-17.9%,?
C/C(=N\NC(=O)COc1ccccc1-c1ccccc1)c1ccccn1,4.7%[10 µM],15.1%,-2.3%,7.94µM*,?,?
CCOC(=O)c1sc(=NC(=O)c2ccc(S(=O)(=O)N(C)c3ccccc3)cc2)n(C)c1C,-38.9%,5.0%,?,3.16µM*,-23.9%[46 µM],-2.1%
O=C(N=Nc1c(O)[nH]c2ccc(Br)cc12)c1ccccc1-n1cccc1,-75.9%,-18.4%,?,12.6µM*,?,?
CCCCOC(=O)NS(=O)(=O)c1sc(CC(C)C)cc1-c1ccc(Cn2c(CC)nc3c(C)cc(C)nc32)cc1,0.7%[1.9 µM],·,·,12.6µM*,?,-11.1%
CC[C@H](C)[C@H](NC(=O)[C@H](C)NC(=O)CNC(=O)[C@H](CCCCN)NC(=O)[C@H](CC(N)=O)NC(=O)[C@H](CO)NC(=O)CN)C(=O)N[C@H](C(=O)NCC(=O)N[C@@H](CC(C)C)C(=O)N[C@@H](CCSC)C(=O)O)[C@@H](C)CC,·,·,·,·,·,27.2%
NN(CC(=O)O)CC(=O)O,7.7%[10 µM],·,·,·,·,·
